PubChem BioAssay AID1159580 (chemical genetic matrix, 2015)
In all, about 5,500 compounds went through this assay and about 2,000 (36%) were called active. About 18% were inconclusive and are not listed. Cut-off read from the data, not from the text of the source: active = normalized growth mostly below about 0.91 (no sharp cut-off); inconclusive = no clear call, values can overlap the other calls; inactive = mostly above about 0.92. This is one part of the list.

Experiment: chemical genetic growth profiling, strain panel (AID 1159580);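 note: tested at 20 µM; growth read once vehicle control cultures reached saturation at 30 °C; 1 = growth at the plate median or of vehicle wells; lower values mean less growth of the strain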
Details: growth OD

Measured: normalized growth

Nc1cc2c(cc1Cl)C(=O)NC2=O
inactive: S. cerevisiae deletion strains, locus YAL013W, strain DEP1, hits give low values 0.995 | S. cerevisiae deletion strains, locus YBR229C, strain ROT2, hits give low values 0.999 | S. cerevisiae deletion strains, locus YDL101C, strain DUN1, hits give low values 1.02 | S. cerevisiae deletion strains, locus YDL134C, strain PPH21, hits give low values 1.02 | S. cerevisiae deletion strains, locus YDR150W, strain NUM1, hits give low values 0.929 | S. cerevisiae deletion strains, locus YEL061C, strain CIN8, hits give low values 1.01 | S. cerevisiae deletion strains, locus YGR078C, strain PAC10, hits give low values 1 | S. cerevisiae deletion strains, locus YHR030C, strain SLT2, hits give low values 1.04 | S. cerevisiae deletion strains, locus YHR087W, strain rtc3, hits give low values 0.988 | S. cerevisiae deletion strains, locus YJR043C, strain POL32, hits give low values 1.01 | S. cerevisiae deletion strains, locus YJR075W, strain HOC1, hits give low values 0.996 | S. cerevisiae deletion strains, locus YLR039C, strain RIC1, hits give low values 0.994 | S. cerevisiae deletion strains, locus YLR058C, strain SHM2 (second series), hits give low values 1 | S. cerevisiae deletion strains, locus YLR085C, strain ARP6, hits give low values 0.98 | S. cerevisiae deletion strains, locus YLR262C, strain YPT6, hits give low values 1 | S. cerevisiae deletion strains, locus YML094W, strain GIM5, hits give low values 0.985 | S. cerevisiae deletion strains, locus YMR219W, strain ESC1, hits give low values 1.01 | S. cerevisiae deletion strains, locus YMR263W, strain SAP30, hits give low values 0.984 | S. cerevisiae deletion strains, locus YNL153C, strain GIM3, hits give low values 1 | S. cerevisiae deletion strains, locus YNL298W, strain CLA4 (second series), hits give low values 1.03 | S. cerevisiae deletion strains, locus YNL322C, strain KRE1, hits give low values 0.999 | S. cerevisiae deletion strains, locus YNR030W, strain Alg12, hits give low values 0.985 | S. cerevisiae deletion strains, locus YOL006C, strain TOP1, hits give low values 1.02 | S. cerevisiae deletion strains, locus YPL055C, strain LGE1, hits give low values 0.851 | S. cerevisiae deletion strains, locus YPL241C, strain CIN2, hits give low values 0.985 | S. cerevisiae deletion strains, locus YPR135W, strain CTF4, hits give low values 1.02 | S. cerevisiae strains, strain wild type, hits give low values 1.02
